In PubChem BioAssay (Tox21):
Records with an inconclusive call do not appear. Activity calls are given as the source filed them. Unless noted, the call rests on the fitted dose curve.

Assays:
[1] = Nuclear factor erythroid 2-related factor 2/antioxidant responsive element (Nrf2/ARE) small molecule agonists: qHTS cell viability counter screen in human keratinocytes (AID 1919968; active means well fitted curve in the direction sought with a large enough effect in the repeat runs; an effect the other way counts as inactive or inconclusive; further: nearly all actives have a fitted effect of over 55% in size)
In short: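 Cells of the KeratinoSens line were plated at 1,500 per well and left for 5 h before compound transfer from DMSO stocks. After a 23 h incubation (37 C, 5% CO2), CellTiter-Fluor was added. Signal was taken as fluorescence intensity 1 h later.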

[2] = Nuclear factor erythroid 2-related factor 2/antioxidant responsive element (Nrf2/ARE) small molecule agonists: luciferase reporter gene qHTS assay in human keratinocytes (AID 1919969); further: nearly all actives have a fitted effect of over 35% in size
[3] = molecular target: Gonadotropin-releasing hormone receptor (Homo sapiens) (UniProt P30968); test: Human gonadotropin-releasing hormone receptor (GnRHR) small molecule agonists, calcium flux assay in GnRHR-HEK293 cells (AID 1920063); further: nearly all actives have a fitted effect of over 35% in size
Sequence of Gonadotropin-releasing hormone receptor (Homo sapiens) (P30968 whole entry, looked up): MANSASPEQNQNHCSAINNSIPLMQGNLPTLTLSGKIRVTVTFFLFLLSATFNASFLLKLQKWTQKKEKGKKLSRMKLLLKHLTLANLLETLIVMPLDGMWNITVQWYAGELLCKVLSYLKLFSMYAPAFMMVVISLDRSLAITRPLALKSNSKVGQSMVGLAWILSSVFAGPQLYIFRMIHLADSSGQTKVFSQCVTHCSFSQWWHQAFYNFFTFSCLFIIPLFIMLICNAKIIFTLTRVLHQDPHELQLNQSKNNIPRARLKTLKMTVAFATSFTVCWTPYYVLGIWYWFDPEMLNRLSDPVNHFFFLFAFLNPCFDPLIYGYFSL
In short: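 Compounds dissolved in DMSO are pin-transferred onto dye-loaded GnRHR-HEK293 cells, which were seeded 18 h before at 37 C/5% CO2. Calcium signal is read as fluorescence intensity at 1 s intervals for 3 min.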

[4] = molecular target: KiSS-1 receptor (Homo sapiens) (UniProt Q969F8); test: Human kisspeptin (KISS1R) small molecule agonists, calcium flux assay in KISS1R-HEK293 cells (AID 1920064; active means well fitted curve in the direction sought with a large enough effect in the repeat runs; an effect the other way counts as inactive or inconclusive)
Sequence of KiSS-1 receptor (Homo sapiens) (Q969F8 whole entry, looked up): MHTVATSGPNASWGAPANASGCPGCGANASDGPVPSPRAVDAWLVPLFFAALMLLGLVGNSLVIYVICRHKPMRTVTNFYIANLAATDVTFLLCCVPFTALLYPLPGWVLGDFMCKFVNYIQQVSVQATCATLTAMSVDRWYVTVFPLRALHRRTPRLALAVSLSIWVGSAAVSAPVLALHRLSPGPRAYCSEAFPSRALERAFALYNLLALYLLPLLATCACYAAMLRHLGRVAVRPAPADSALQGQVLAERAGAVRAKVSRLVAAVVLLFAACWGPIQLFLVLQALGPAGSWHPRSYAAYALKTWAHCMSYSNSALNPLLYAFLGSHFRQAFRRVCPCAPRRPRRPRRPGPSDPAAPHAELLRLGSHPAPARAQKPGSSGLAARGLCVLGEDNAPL
In short: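 Cell line: HEK293, stable human KISS1R. Dye loading 1 h at 37 C after 18 h culture. Read: kinetic fluorescence, 480/540 nm, 3 min at 1 s intervals.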

[5] = G protein-coupled receptor (GPCR) small molecule agonists, calcium flux assay: HEK293 wild type cell line counter screen (AID 1920065)
In short: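 Tox21 10K compounds, 15 concentrations each in triplicate, pin-transferred in DMSO onto dye-loaded cells; kinetic read at 480/540 nm for 3 min, 1 s intervals.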

[6] = p53 small molecule agonists, cell-based qHTS assay with rat liver microsomes (AID 1963578)
In short: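 With rat liver microsomes and NADPH present (0.5 mg/mL final each), p53RE-bla cells are treated with compound for 16 h at 37 C. LiveBLAzer detection mixture is then applied for 2 h at room temperature in the dark.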

[7] = p53 small molecule agonists, cell-based qHTS assay with human liver microsomes: qHTS cell viability counter screen (AID 1963579); further: nearly all actives have a fitted effect of over 45% in size
In short: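 In this multiplexed counter screen, the reporter plates were subsequently treated with CellTiter-Glo so that cell viability, reflected by luminescence, could be recorded for p53RE-bla cells dosed 16 h with compounds under microsomal activation (HLM and NADPH).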

[8] = p53 small molecule agonists, cell-based qHTS assay with rat liver microsomes: qHTS cell viability counter screen (AID 1963580); further: nearly all actives have a fitted effect of over 45% in size
In short: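 Rat liver microsome (0.5 mg/mL final) and NADPH (0.5 mg/mL final) co-incubation with compounds for 16 h at 37 C on HCT-116 p53RE-bla cells; cytotoxicity taken from intracellular ATP luminescence.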

[9] = p53 small molecule agonists, cell-based qHTS assay: qHTS cell viability counter screen (AID 1963581); further: nearly all actives have a fitted effect of over 45% in size
In short: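 ATP content measured by luminescence in HCT-116 p53RE-bla cells treated 16 h at 37 C, same wells as the reporter screen.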

[10] = p53 small molecule agonists, cell-based qHTS assay (AID 1963582; active means well fitted activation curve with a large enough effect in the signal ratio in the repeat runs, not every such curve was filed as active; the % refers to the signal ratio)
In short: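 16 h compound exposure (37 C) of p53 response element–bla cells, preceded by 5 h recovery at 37 C/5% CO2; read-out via LiveBLAzer B/G FRET substrate, 2 h RT, fluorescence intensity.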

[11] = molecular target: 5-hydroxytryptamine receptor 2A (Homo sapiens) (UniProt P28223); test: 5-hydroxytryptamine receptor 2A (HTR2A) small molecule antagonists, cell-based qHTS assay (AID 1963586); further: nearly all actives have a fitted effect of over 45% in size
Sequence of 5-hydroxytryptamine receptor 2A (Homo sapiens) (P28223 whole entry, looked up): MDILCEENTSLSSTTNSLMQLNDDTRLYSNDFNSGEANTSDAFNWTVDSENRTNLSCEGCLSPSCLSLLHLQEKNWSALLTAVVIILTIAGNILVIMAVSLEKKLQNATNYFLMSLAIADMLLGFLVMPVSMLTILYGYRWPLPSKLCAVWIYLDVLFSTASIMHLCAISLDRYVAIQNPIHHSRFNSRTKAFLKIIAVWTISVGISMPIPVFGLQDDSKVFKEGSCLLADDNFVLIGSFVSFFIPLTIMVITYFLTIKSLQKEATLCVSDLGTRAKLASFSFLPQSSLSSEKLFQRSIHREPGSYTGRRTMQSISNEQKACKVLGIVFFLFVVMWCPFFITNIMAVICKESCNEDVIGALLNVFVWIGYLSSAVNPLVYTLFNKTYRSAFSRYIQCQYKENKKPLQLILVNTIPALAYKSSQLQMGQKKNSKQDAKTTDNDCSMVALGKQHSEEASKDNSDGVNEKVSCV
In short: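 CHO cells stably expressing human HTR2A were plated for 18 h at 37 C, then loaded with calcium dye for 1 h. Compounds were preincubated 5 min at room temperature before DOI (4 nM solution) was added. Kinetic fluorescence was read for 3 min.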

[12] = molecular target: 5-hydroxytryptamine receptor 2A (Homo sapiens) (UniProt P28223); test: 5-hydroxytryptamine receptor 2A (HTR2A) small molecule agonists, cell-based qHTS assay (AID 1963587); further: nearly all actives have a fitted effect of over 30% in size
In short: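 Kinetic calcium-flux fluorescence (2 min, 1 sec intervals) after compound addition in agonist mode. HTR2A-CHO cells were cultured 18 h, then dye-loaded 1 h at 37 C.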

[13] = molecular target: Muscarinic acetylcholine receptor M1 (Homo sapiens) (UniProt P11229); test: Cholinergic receptor muscarinic 1 (CHRM1) small molecule antagonists, cell-based qHTS assay (AID 1963588); further: nearly all actives have a fitted effect of over 40% in size
Sequence of Muscarinic acetylcholine receptor M1 (Homo sapiens) (P11229 whole entry, looked up): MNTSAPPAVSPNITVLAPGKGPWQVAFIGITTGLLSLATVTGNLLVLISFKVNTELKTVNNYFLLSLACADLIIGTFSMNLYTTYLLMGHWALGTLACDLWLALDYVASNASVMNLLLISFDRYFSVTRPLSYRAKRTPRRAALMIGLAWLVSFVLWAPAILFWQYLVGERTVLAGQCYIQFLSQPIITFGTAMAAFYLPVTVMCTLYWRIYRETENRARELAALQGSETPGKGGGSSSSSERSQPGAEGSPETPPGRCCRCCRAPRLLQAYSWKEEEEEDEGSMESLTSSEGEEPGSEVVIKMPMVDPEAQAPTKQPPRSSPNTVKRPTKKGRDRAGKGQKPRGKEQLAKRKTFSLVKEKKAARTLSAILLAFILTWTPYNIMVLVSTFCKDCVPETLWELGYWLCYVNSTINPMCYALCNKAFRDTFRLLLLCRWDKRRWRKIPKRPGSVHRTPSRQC
In short: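 Compounds were tested at 15 concentrations in three independent runs. Dye-loaded CHRM1-CHO cells were exposed 5 min at room temperature before stimulation by acetylcholine added at 50nM. Intracellular calcium was read kinetically on FDSS for 3 min.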

[14] = molecular target: Muscarinic acetylcholine receptor M1 (Homo sapiens) (UniProt P11229); test: Cholinergic receptor muscarinic 1 (CHRM1) small molecule agonists, cell-based qHTS assay (AID 1963589); further: nearly all actives have a fitted effect of over 35% in size
In short: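 Homogeneous fluorescence calcium flux, agonist mode. Human M1-expressing CHO cells; compound dosed at 15 concentrations, three independent runs; signal sampled every 1 sec.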

[15] = cAMP Responsive Elements (CRE) small molecule agonists, cell-based qHTS assay (AID 1963590)
In short: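 HEK 293T cells stably bearing CRE-bla were plated at 2,000 cells per well and rested 18 h. Compounds, positive controls or DMSO were added for 3 h at 37 C. LiveBLAzer B/G substrate was then loaded for 2 h at room temperature.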

[16] = cAMP Responsive Elements (CRE) small molecule antagonists, cell-based qHTS assay (AID 1963591; active means well fitted inhibition curve with a large enough effect in the signal ratio in the repeat runs, not every such curve was filed as active; the % refers to the signal ratio)
In short: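 First, CRE-bla HEK293T cells settled 18 h at 37 C. Next, compound and 0.25 uM final NKH477 were applied for 3 h. Last, LiveBLAzer B/G substrate was loaded for 2 h at room temperature.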

[17] = molecular target: Beta-2 adrenergic receptor (Homo sapiens) (UniProt P07550); test: Adrenergic beta2 receptor (ADRB2) small molecule antagonists, cell-based qHTS assay (AID 1963592); further: series mostly up to about 92 µM; nearly all actives have a fitted effect of over 50% in size
Sequence of Beta-2 adrenergic receptor (Homo sapiens) (P07550 whole entry, looked up): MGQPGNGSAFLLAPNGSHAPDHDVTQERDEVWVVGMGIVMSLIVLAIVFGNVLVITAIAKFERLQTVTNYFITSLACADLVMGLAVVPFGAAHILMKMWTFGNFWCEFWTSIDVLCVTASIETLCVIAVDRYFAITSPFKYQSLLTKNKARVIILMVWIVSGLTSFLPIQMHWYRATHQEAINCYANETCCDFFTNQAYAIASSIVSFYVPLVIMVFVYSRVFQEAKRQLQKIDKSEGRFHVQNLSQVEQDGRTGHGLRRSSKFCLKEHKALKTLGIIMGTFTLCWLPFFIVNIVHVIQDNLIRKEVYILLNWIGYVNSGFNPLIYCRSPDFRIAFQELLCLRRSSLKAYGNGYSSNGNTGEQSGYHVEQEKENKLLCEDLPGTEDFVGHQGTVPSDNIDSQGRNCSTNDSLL
In short: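 Assay format: CHO-ADRB2 cells, 18-20hr seeding at 37C/5% CO2, then compound plus 1nM isoproterenol agonist mix for 0.5hr RT. Homogeneous time-resolved fluorescence cAMP detection after 1hr, expressed as 665/615 nm ratio.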

[18] = molecular target: Beta-2 adrenergic receptor (Homo sapiens) (UniProt P07550); test: Adrenergic beta2 receptor (ADRB2) small molecule agonists, cell-based qHTS assay (AID 1963593);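 further: CHO cells stably overexpressing human ADRB2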
In short: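 CHO cells stably over-expressing ADRB2 were plated overnight at 37C, then dosed with compounds plus a stimulation mix containing 100uM IBMX and 25uM Ro-20-1724 for 0.5hr at room temperature. cAMP was measured by HTRF competition, 1hr.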

[19] = molecular target: D(2) dopamine receptor (Homo sapiens) (UniProt P14416); test: Dopamine D2 receptor (DRD2) small molecule agonists, cell-based qHTS assay (AID 1963594); further: nearly all actives have a fitted effect of over 35% in size
Sequence of D(2) dopamine receptor (Homo sapiens) (P14416 whole entry, looked up): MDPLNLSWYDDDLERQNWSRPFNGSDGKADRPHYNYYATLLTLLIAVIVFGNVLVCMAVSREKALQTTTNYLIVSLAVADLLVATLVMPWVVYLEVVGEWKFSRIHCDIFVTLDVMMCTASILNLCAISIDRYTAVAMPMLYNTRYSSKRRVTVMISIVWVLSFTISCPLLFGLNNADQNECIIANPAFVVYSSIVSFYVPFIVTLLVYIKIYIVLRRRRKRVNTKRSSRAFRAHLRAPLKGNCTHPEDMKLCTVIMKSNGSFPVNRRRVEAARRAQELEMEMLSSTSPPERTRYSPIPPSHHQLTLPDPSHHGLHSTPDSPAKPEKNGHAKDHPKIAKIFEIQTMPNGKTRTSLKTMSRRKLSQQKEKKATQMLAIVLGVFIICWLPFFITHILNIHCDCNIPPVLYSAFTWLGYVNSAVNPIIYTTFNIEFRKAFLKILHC
In short: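 cAMP accumulation in DRD2-HEK293 cells measured by HTRF after 1 h detection; compounds added 10 min before NKH477 (200nM […]) forskolin-analogue stimulation, 30 min at room temperature, with Ro20-1724 present at 0.1 mM final.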

[20] = molecular target: D(2) dopamine receptor (Homo sapiens) (UniProt P14416); test: Dopamine D2 receptor (DRD2) small molecule antagonists, cell-based qHTS assay (AID 1963595; active means well fitted inhibition curve with a large enough effect in the signal ratio in the repeat runs, with a control signal flat; the % refers to the signal ratio)
In short: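 Antagonism was scored as restored cAMP in HEK293-DRD2 cells. These cells were stimulated with 200 nM NKH477 and 12 nM quinpirole for 30 min at room temperature, in the presence of 0.1 mM Ro20-1724.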

Measured: Potency

CCCO
inactive: all assays above

CCN(CC#N)c1cccc(C)c1
not listed: [6] | [14]
inactive: all other assays above

Cc1ncc(CSSCc2cnc(C)c(O)c2CO)c(CO)c1O
not listed: [6] | [14] | [20]
inactive: all other assays above

CCC(CC)C(C)CCOC(C)=O (configuration not stated)
inactive: all assays above

CC(=O)O[C@H]1C[C@@H]2CC[C@@]1(C)C2(C)C
not listed: [18]
inactive: all other assays above

C/C(=C1\CCOC(=O)S1)N(C=O)Cc1cnc(C)nc1N
not listed: [6] | [9] | [12] | [20]
inactive: all other assays above

C=C(C)[C@@H]1CCC2=CC(=O)C[C@@H](C)[C@]2(C)C1
inactive: all assays above

CC1=CC[C@@]23C[C@@H]1C(C)(C)[C@@H]2CC[C@H]3C
not listed: [20]
inactive: all other assays above

CCOC(=O)CN
not listed: [6] | [7] | [9] | [16] | [18]
inactive: all other assays above

O=C(CCS)OCC(COC(=O)CCS)(COC(=O)CCS)COC(=O)CCS
not listed: [6] | [7] | [18] | [20]
inactive: all other assays above

N#CCN(CC#N)CCN(CC#N)CC#N
inactive: all assays above

CC1=CCC(O)(C(C)C)CC1 (configuration not stated)
not listed: [6] | [7]
inactive: all other assays above

Cc1ccc(C(=O)C(=O)O)cc1C
not listed: [20]
inactive: all other assays above

CC(=O)c1cc(C)oc1C
not listed: [6] | [8] | [9]
inactive: all other assays above

CCCCC(CC)COCCO (configuration not stated)
not listed: [6] | [14]
inactive: all other assays above
